Screens as filed in PubChem BioAssay.
In the library only some 3.2% were active in any assay of this set; here they are far more common.
Tau FP inhib: blocks human tau fibril formation measured by polarization | P10636 | K18 P301L tau heparin fibrillization, Alexa594 FP, 6 h | Potency, µM (highest dose often 57.7 µM), most hits filed as inhibitors | 0.39% of 280,000 active; note: nearly all actives have a fitted effect of over 55% in size
Target sequence (P10636 561-689 P618L limits assumed): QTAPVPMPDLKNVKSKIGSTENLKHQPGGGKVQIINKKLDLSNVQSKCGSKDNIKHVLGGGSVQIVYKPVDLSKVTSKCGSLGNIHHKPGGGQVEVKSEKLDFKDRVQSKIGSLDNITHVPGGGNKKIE
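Compound effects on tau fibrillization are measured by Alexa 594 fluorescence polarization (ex 555, em 632 nm). K18 P301L tau is used at 15 uM with 0.24 uM labeled tracer, and 20 uM heparin induces aggregation over 6 hr at 37 C.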
Tau fluor counter: counter-screen for tau fibril formation inhibitors; tau K18 P301L Alexa594 fluorescence, heparin fibrillization; 0.93% of 280,000 active; Potency, µM (highest dose often 57.7 µM); note: nearly all actives have a fitted effect of over 55% in size
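Human tau K18 P301L (15 uM unlabeled, 0.24 uM Alexa 594-labeled) in 100 mM sodium acetate pH 7 with 20 uM heparin, 6 hr at 37 C. ThT 30 uM added, 1 hr ambient; Alexa 594 FP and total fluorescence read at 555/632 nm.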
Tau ThT inhib: blocks human tau fibril formation measured by thioflavin T; recombinant tau K18 P301L (four-repeat tau fragment), heparin-induced fibrillization, ThT fluorescence; 2.1% of 270,000 active; Potency, µM (titrated, usually from 57.4 µM), hits mostly inhibitors; note: nearly all actives have a fitted effect of over 55% in size
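Recombinant human tau K18 fragment […] carrying P301L, 15 uM unlabeled plus 0.24 uM Alexa 594-labeled, was fibrillized with 20 uM heparin in 100 mM sodium acetate pH 7 for 6 hr at 37 C; 30 uM ThT fluorescence read after 1 hr.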
TexasRed fluor: alters Texas Red total fluorescence, flagging assay interference; TRb/SRC2 Texas Red total fluorescence interference; Potency, µM (top dose mostly 106 µM); 0.29% of 280,000 active; AID 1479; active = well fitted curve in either direction with a large enough effect; inconclusive = small, poorly fitted or top-dose-only effect
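Human TRb ligand-binding domain at 0.6 uM with 20 nM Texas Red SRC2 peptide in Tris buffer containing 1 uM T3 and 5% DMSO, incubated with compound 5 h at ambient temperature. Total fluorescence (555/632 nm) calculated as parallel + 2 × perpendicular.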
TRb-SRC2 inh: inhibitors of human thyroid hormone receptor beta-SRC2 interaction. P10828. TRbeta-SRC2 peptide binding, fluorescence polarization; receptor liganded with 1 µM T3. Potency, µM (titrated, usually from 106 µM), hits mostly inhibitors. 0.065% of 280,000 active; note: nearly all actives have a fitted effect of over 50% in size
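Binding of a 20-amino-acid Texas Red SRC2 peptide (20 nM) to TRb ligand-binding domain (0.6 uM) with agonist T3 at 1 uM was followed by fluorescence polarization after a 5 hr room-temperature incubation.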
GoLoco inh red: blocks human Gai1 binding to RGS12 GoLoco peptide, red readout; AID 880; Gai1:RGS12 GoLoco peptide FP, rhodamine, 10 min; 0.44% of 230,000 active; P63096; Potency, µM (series often up to 61.6 µM), actives largely listed as inhibitors; active = well fitted inhibition curve with a large enough effect, not every such curve was filed as active; inactive = no such curve, though single readings can be large or run the other way; note: nearly all actives have a fitted effect of over 30% in size
Target sequence (P63096 whole entry, looked up): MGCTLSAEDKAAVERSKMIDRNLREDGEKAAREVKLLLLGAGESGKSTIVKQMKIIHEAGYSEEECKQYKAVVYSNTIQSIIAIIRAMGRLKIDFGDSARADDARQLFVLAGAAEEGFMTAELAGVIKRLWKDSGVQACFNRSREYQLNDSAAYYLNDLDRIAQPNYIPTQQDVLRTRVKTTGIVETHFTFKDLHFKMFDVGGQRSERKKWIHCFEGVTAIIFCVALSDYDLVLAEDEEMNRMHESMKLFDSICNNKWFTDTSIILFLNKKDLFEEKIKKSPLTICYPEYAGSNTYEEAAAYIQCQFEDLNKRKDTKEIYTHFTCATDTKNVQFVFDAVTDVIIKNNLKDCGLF
Large screens that a line does not name were inactive; [ ] = another dose, or the depositor's remark. Unless noted, calls come from the whole dose curve; as a rule, active = well fitted curve in the direction sought with a large enough effect; inconclusive = small, poorly fitted or top-dose-only effect, or another doubt; inactive = no such curve, though single readings can be large; an effect the other way counts as inactive or inconclusive.

O=C(/C=C/c1ccco1)c1ccc(O)cc1	Tau ThT inhib inconclusive
Cc1[nH]nc2c1C(c1ccc(F)cc1)C(C#N)=C(N)O2 (stereo unspecified)	none
CCOC(=O)c1c(-c2ccccc2)csc1NC(=O)/C(C#N)=C/c1ccc(O)c(OC)c1	Tau fluor counter 13µM[quencher], Tau ThT inhib inconclusive
CC(C)[C@@H](C(=O)O)N1C(=O)c2ccccc2C1=O	none (no result: Tau FP inhib, Tau fluor counter, Tau ThT inhib, TexasRed fluor, TRb-SRC2 inh)
CC1(C)OCC(CSC2=C(SCC3COC(C)(C)O3)C(=O)c3ncccc3C2=O)O1 (stereo unspecified)	Tau FP inhib 1.8µM, Tau fluor counter inconclusive, Tau ThT inhib 1µM
COc1cccc(NC2=C(C#N)C(=O)NC(c3cccc(OC)c3O)S2)c1 (stereo unspecified)	Tau FP inhib inconclusive, Tau ThT inhib 32µM
O=C(Nc1cc(Oc2ccc(Cl)cc2)cc([N+](=O)[O-])c1)c1ccco1	Tau fluor counter 7.08µM[quencher]
COc1cc(N(C)C)cc(CN(C)CCc2ccc([N+](=O)[O-])cc2)c1O	TRb-SRC2 inh inconclusive (no result: Tau FP inhib, Tau fluor counter, Tau ThT inhib, GoLoco inh red)
NS(=O)(=O)c1ccc(N=Nc2ccc(=O)[nH]c2O)cc1	Tau ThT inhib 15.8µM
COc1cc(Nc2ccccn2)cc(C(=O)Nc2cccc(C(F)(F)F)c2)c1	Tau fluor counter 14µM[quencher]
C/C(=N\Nc1nc2ccccc2s1)c1ccc(Br)s1	Tau FP inhib inconclusive, Tau fluor counter 11.2µM[quencher], Tau ThT inhib inconclusive
CCOC(=O)c1c(NC(=O)CSc2nnnn2-c2ccc(OC)cc2)sc(C)c1C	Tau FP inhib inconclusive, Tau ThT inhib 32µM
C=CC1=C2C=C(C3CC3)N(Cc3ccco3)C=C2C(=O)C(C)(OC(=O)c2ccco2)C1=O (stereo unspecified)	none
O=C(NCC1CC1)c1ccc(Nc2nc3ccc(Br)cc3[nH]2)cc1	Tau FP inhib inconclusive, Tau fluor counter 12.6µM[quencher], Tau ThT inhib inconclusive
COc1ccc(NC(=O)CC2Nc3cc(C)c(C)cc3NC2=O)c([N+](=O)[O-])c1 (stereo unspecified)	Tau FP inhib inconclusive, Tau fluor counter inconclusive, Tau ThT inhib 11µM
COc1ccc(-n2c(C)cc(/C=C3/SC(=S)N(C)C3=O)c2C)cc1	Tau ThT inhib inconclusive
CC(C(=O)Nc1cccc([N+](=O)[O-])c1)[n+]1ccccc1 (stereo unspecified)	Tau ThT inhib 22µM
O=C(CSc1nc(Nc2ccccc2)nc(N2CCOCC2)n1)Nc1ccc([N+](=O)[O-])cc1	Tau FP inhib inconclusive, Tau fluor counter 13µM[quencher], Tau ThT inhib inconclusive
O=C1OC2(c3cc(Br)c(O)c(Br)c3Oc3c2cc(Br)c(O)c3Br)c2c(Cl)c(Cl)c(Cl)c(Cl)c21	TexasRed fluor inconclusive, TRb-SRC2 inh 2.5µM, GoLoco inh red 0.79µM (no result: Tau FP inhib, Tau fluor counter, Tau ThT inhib)
COc1ccc(NC(=O)Cc2ccc(C)cc2)c([N+](=O)[O-])c1	none
COc1c(OC(C)=O)ccc(/C=C/c2ccc3ccccc3n2)c1[N+](=O)[O-]	Tau FP inhib inconclusive, Tau fluor counter 15.8µM[quencher], Tau ThT inhib 10µM
CC(C)(C)/C(O)=C/c1nc2ccccc2oc1=O	none
CC(C)S(=O)(=O)C1=NSC2=NC(=O)/C(=C\c3ccc(-c4cccc(C(=O)O)c4)o3)C(=N)N21	none
Cc1cc2cc(C=C(C#N)C#N)c(Cl)nc2cc1C	Tau FP inhib inconclusive, Tau ThT inhib 3.2µM
Cc1ccc(O)c(CNc2cccc3cccnc23)c1	Tau fluor counter 14µM[quencher], Tau ThT inhib inconclusive
